Bioassay records (PubChem BioAssay)
Sampled rows, rich in hits. Any-hit rate of the full collection: about 3.4%.
PAX8 inh HTS: PAX8 transcriptional activity inhibition. AID 652154. inhibition, % at 12.6 µM. 360,000 tested, 1.2% active. RMG-I TPO-luciferase reporter, SteadyGlo, 24 h;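 active = mean replicate inhibition at least 60% with every replicate also reaching 60%; inconclusive = only one of the two criteria is met; inactive = mean below 60% and not all replicates reaching 60%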;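 note: luciferase light reporting Pax8 driven TPO promoter activity; plate controls were median of neutral control wells for no effect and mitoxantrone controls for full effect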
PGC1a acetyl inh: lowers PGC1a acetylation signal in U2OS cells; AlphaScreen anti-acetyl-lysine; with virally co-expressed GCN5 acetyltransferase; inhibition, % at 15.6 µM; 350,000 tested, 0.17% active; AID 651687;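 active = every replicate shows inhibition of at least 40%; inconclusive = mean inhibition at least 40% but some replicate below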;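 note: 0% = neutral control wells and 100% = positive control wells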
EWS-Fli block: blocks EWS/Fli oncoprotein-driven transcription. A673 NR0B1-luciferase reporter, viability-normalised. 350,000 tested, 0.67% active. AID 651661. inhibition, % at 12.6 µM;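 active = mean inhibition of at least 50% after viability correction, with every replicate also passing that limit; inconclusive = mean reaches 50% but only one of two replicates passes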;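 note: firefly luciferase signal divided by Alamar Blue viability fluorescence both relative to DMSO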
SIRT5 inh: blocks human SIRT5 desuccinylation of peptide; 330,000 tested, 1.1% active; Purified SirT5, succinyl-peptide AMC, trypsin-coupled fluorescence; inhibition, % at 15 µM; Q9NXA8; in the data active = inhibition above about 15%; inconclusive = no clear call, values can overlap the other calls
Target sequence (Q9NXA8 whole entry, looked up): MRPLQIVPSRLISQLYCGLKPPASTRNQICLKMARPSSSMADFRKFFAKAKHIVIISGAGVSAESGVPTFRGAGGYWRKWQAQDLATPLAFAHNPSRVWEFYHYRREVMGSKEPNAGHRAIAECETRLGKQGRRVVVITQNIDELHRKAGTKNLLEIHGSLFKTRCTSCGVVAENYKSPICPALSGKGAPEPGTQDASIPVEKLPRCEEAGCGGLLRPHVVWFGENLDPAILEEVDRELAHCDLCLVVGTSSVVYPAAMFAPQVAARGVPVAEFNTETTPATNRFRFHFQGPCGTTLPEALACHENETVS
LGR2 antag: inhibitors of bursicon-induced Drosophila LGR2 receptor cAMP signaling | HEK293 LGR2, CRE-luciferase, bursicon-stimulated, 4 h | inhibition, % at 9.99 µM | 380,000 tested, 0.35% active;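 active = drop in luminescence signal, shown as inhibition above about 50% in the replicate tests, limit read from the data, passing the limit was not always enough; inconclusive = probably only some replicates passing the limit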;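 note: agonist challenge used bursicon conditioned medium at about half maximal strength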
rRNA inh HTS: selective bacterial rRNA inhibition in E. coli | E. coli WT GFP vs humanized-ribosome RFP mutants, fluorescence, 24 h; hits give low values; DMSO median 0, no signal -100 | GFP signal change (wild-type ribosome), % (test concentration not listed) | 350,000 tested, 1.6% active;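 active = significant combined selectivity score with lowered wild-type GFP, culture density cut under 30%, mutant RFP and density less affected; inactive = any of these conditions unmet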
* hit, by the source's call; ? = inconclusive; / = no result shown; ! = not confirmed by another sample.

SMILES	PAX8 inh HTS	PGC1a acetyl inh	EWS-Fli block	SIRT5 inh	LGR2 antag	rRNA inh HTS
C[C@H]1CN([C@@H](C)CO)C(=O)c2cc(C#Cc3ccc(F)cc3)cnc2O[C@H]1CN(C)Cc1ccccn1	/	-16	-7	-2	8	-3
CC(=O)N/C(=C\c1ccccc1)C(=O)OCC(=O)NC1CCCC1	150*	4	4	-3	33	6
Cc1ccc(S(=O)(=O)N(C)C[C@H]2OCc3cn(nn3)CCCC(=O)N([C@@H](C)CO)C[C@H]2C)cc1	/	0	5	-1	-10	0
CO[C@H]1CN(C)C(=O)c2cc(NC(=O)C3CC3)ccc2OC[C@@H](C)N(CCC(F)(F)F)C[C@H]1C	11	5	6	-1	13	-1
CCC1NC(=O)c2ccccc2N1c1cccc(Cl)c1 (stereo not given)	3	-15	16	-4	24	-45*
Cc1noc(C)c1S(=O)(=O)Nc1ccc2c(c1)C(=O)N([C@@H](C)CO)C[C@H](C)[C@@H](CN(C)S(=O)(=O)c1cn(C)cn1)OCCCC[C@H](C)O2	-19	8	7	-2	7	5
COc1ccc(S(=O)(=O)N[C@H]2CC[C@@H](CCn3cc(-c4ccccc4F)nn3)O[C@H]2CO)cc1	9	3	7	-1	1	-12
Cc1ccc(S(=O)(=O)Nc2ccc3c(c2)C(=O)N([C@@H](C)CO)C[C@H](C)[C@@H](CN(C)C(=O)Nc2ccc(C(F)(F)F)cc2)OCCCC[C@H](C)O3)cc1	79*	-3	12	17*	10	5
COc1cccc(NC(=O)Nc2ccc3c(c2)OC[C@H](C)NC[C@H](C)[C@@H](OC)CN(C)C3=O)c1	24	9	2	-2	-2	-4
COc1cccc(/C=C2\SC(=S)N(C(C(=O)O)c3ccccc3)C2=O)c1OC (stereo not given)	9	0	-9	5	-4	-34*
Clc1ccc2c(c1)c1ccccc1n2CN1CCOCC1	/	/	/	9	-11	-33*
N/C(=N\OC(=O)c1ccc([N+](=O)[O-])cc1Cl)c1ccccn1	68*	-9	72*	-2	95*	3
CC[C@@H](C)[C@@H]1CN([C@@H](CN2CCC[C@H]2CN2C(N)=NC[C@H]2C(C)C)C(C)C)C(=N)N1CCCC1CCCC1	84*	-4	-6	2	8	-36
Cc1noc(C)c1NC(=O)N(C)C[C@@H]1OCCCC[C@H](C)Oc2ccc(NC(=O)Nc3ccc(F)cc3)cc2C(=O)N([C@@H](C)CO)C[C@H]1C	7	12	-5	-6	-2	1
COc1ccc(Oc2ccc(/C=C/C(=O)c3ccc(O)cc3)cc2[N+](=O)[O-])cc1	57	/	75*	-1	/	/
COc1ccc(CC(=O)NCC2CCCN(Cc3cc(OC)cc(OC)c3)C2)cc1 (stereo not given)	-17	1	5	0	8	6
N/C(=N\OC(=O)Cc1ccccc1)c1ccccc1Cl	-208	/	-60	0	-101	-17*
COc1ccc(C2C(C(C)=O)=C(O)C(=O)N2c2ccc(C)cc2)cc1 (stereo not given)	-53	/	-14	0	12	-24*
O=C(C[C@@H]1CC[C@H]2[C@@H](COC[C@@H](O)CN2C(=O)c2ccncc2)O1)NC1Cc2ccccc2C1	9	2	7	0	-13	0
O=C1C=C(c2ccc3ncccc3c2)C[C@@H](c2ccc(F)cc2)C1	/	-28	/	/	/	/
CO[C@H]1CN(C)C(=O)c2cc(NS(=O)(=O)CC(F)(F)F)ccc2OC[C@H](C)N(Cc2cccnc2)C[C@H]1C	3	3	-3	/	12	-1
Cc1ccccc1S(=O)(=O)N1CCCCN2[C@H](C1)[C@H](c1ccc(-c3ccccc3)cc1)[C@@H]2CO	10	-1	10	14	/	/
CCCCCCN(C(=O)CCl)c1ccccc1	104*	3	42	/	-23	7
O=C(/C=C/c1cccc(F)c1)c1ccc(N2CCOCC2)cc1	-60	-3	-27	-8	-63	-8
C[C@@H]1CN([C@@H](C)CO)S(=O)(=O)c2ccc(/C=C/c3ccccc3)cc2O[C@H]1CN(C)C(=O)c1ccncc1	/	5	0	2	-15	-14
SMILES	PAX8 inh HTS	PGC1a acetyl inh	EWS-Fli block	SIRT5 inh	LGR2 antag	rRNA inh HTS
C[C@@H]1CN([C@@H](C)CO)C(=O)CCCn2cc(nn2)CO[C@@H]1CN(C)Cc1ccc(-c2ccccc2)cc1	/	1	-5	-2	-2	0
COc1ccccc1C#Cc1cnc2c(c1)C(=O)N([C@@H](C)CO)C[C@@H](C)[C@@H](CN(C)C)O2	/	-11	-28	3	5	4
Nc1c(C=C2C=CC(=O)C=C2)c(=O)nc2sc(CC(=O)N3CCOCC3)nn12	-7	/	/	23*	9	6
CCC(COC)Oc1cc(NCc2ccccc2)c2ncn(C(C)C)c2c1 (stereo not given)	70*	/	4	/	104*	8
CCN(CC(=O)Nc1c(F)cccc1F)C(=O)c1ccc2c(=O)n3c(nc2c1)CCC3	-42	-10	-38	-1	-12	3
O=C(C[C@H]1C[C@@H]2c3cc(NC(=O)C4CCOCC4)ccc3O[C@@H]2[C@@H](CO)O1)NCc1cccc(F)c1	15	9	0	3	6	-3
O=C(COc1ccccc1/C=C\c1[nH]c(=O)[nH]c(=O)c1[N+](=O)[O-])Nc1ccccc1	-6	-9	6	-2	-106	-31*
CCOc1ccc(OCC)c(NC(=O)CSc2nc3c(c(=O)n(C)c(=O)n3C)n2C(C)C)c1	/	8	9	-2	13	-27*
C[C@@H]1CN([C@H](C)CO)C(=O)c2cc(NS(=O)(=O)c3ccc(Cl)cc3)ccc2O[C@@H](C)CCCCO[C@H]1CN(C)C(=O)C1CCCCC1	85*	6	8	4	22	0
O=C(O)C[C@@H]1C[C@H]2c3cc(NS(=O)(=O)c4ccccc4)ccc3O[C@H]2[C@H](CO)O1	/	-5	2	4	0	4
CO[C@H]1CN(C)C(=O)c2ccc(NC(C)=O)cc2OC[C@H](C)N(CC2CCCCC2)C[C@@H]1C	-10	-6	/	4	17	-4
Cc1nc2cc(Cl)c(Cl)cc2n1CCCO	-3	6	-5	-2	18	-22*
N#Cc1cccc(-c2ccc([C@H]3[C@H](CO)N4CCCCN(C(=O)Nc5ccc(F)cc5)C[C@@H]34)cc2)c1	3	-4	13	-8	-16	-37
Cn1cc(C2=C(c3ccc(Cl)cc3Cl)C(=O)NC2=O)c2ccccc21	92*	-24	-79	-2	47	/
CC(OC(=O)Cc1ccc(F)cc1)C(=O)NCc1ccc2c(c1)OCO2 (stereo not given)	-10	15	-2	-2	1	-4
